GPR151 ag – activators of human GPR151, primary screen, cell-based, PathHunter beta-arrestin, luminescence; 650,000 tested, 1% active; G-protein coupled receptor 151 (Homo sapiens), Q8TDV0; activation, % at 11.2 µM; PathHunter beta-arrestin GPR151 cells; in the data active = activation above about 4.9%;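 also: 0% = median of compound wells and 100% = cells with positive control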
Target sequence (Q8TDV0 whole entry, looked up): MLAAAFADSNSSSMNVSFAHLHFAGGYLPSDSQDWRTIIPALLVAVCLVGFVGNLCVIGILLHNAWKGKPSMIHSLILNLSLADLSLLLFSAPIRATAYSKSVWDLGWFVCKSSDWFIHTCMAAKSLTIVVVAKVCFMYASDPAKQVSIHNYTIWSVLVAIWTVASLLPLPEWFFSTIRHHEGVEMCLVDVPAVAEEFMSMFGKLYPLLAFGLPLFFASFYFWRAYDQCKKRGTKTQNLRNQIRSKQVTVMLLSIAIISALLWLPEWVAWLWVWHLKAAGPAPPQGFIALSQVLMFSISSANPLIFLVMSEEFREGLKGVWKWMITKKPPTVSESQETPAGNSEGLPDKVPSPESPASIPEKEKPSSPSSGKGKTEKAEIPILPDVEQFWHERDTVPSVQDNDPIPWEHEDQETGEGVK
TEAD-YAP inh – TEAD-YAP interaction inhibition, primary screen, TEAD-YAP interaction inhibitor project, luminescence, HEK-TIYL cells | inhibition, % at 9.12 µM | 640,000 tested, 1.4% active | TEAD-Gal4/YAP UAS-luciferase luminescence | AID 1259422, 2018; in the data active = inhibition above about 32%;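 also: 0% = median of test compound wells and 100% = reference inhibitor wells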
FBW7 activator – FBW7 E3 ligase activators, primary screen, biochemical, AlphaScreen, human; normalized activity (activation), % at 26.1 µM; AlphaScreen FBW7–phospho-cyclin E peptide binding, activator screen; 650,000 tested, 0.13% active; in the data active = normalized activity above about 1.9%;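 also: purified mutant Fbw7 with reduced substrate affinity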
MITF inh – MITF inhibitors, primary screen, biochemical, AlphaScreen, human; 650,000 tested, 0.91% active; Microphthalmia-associated transcription factor (Homo sapiens), O75030; inhibition, % at 2.6 µM; AlphaScreen MITF homodimerization, bead proximity signal; in the data active = inhibition above about 50%;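 also: 0% = vehicle wells with protein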
The depositor's hits bear a star; ! = repeats disagree. In the library only some 3.5% were active in any assay of this set; here they are far more common.

SMILES	GPR151 ag	TEAD-YAP inh	FBW7 activator	MITF inh
CC(Cc1ccco1)NC(=O)c1cc2ccccc2oc1=O (stereo not drawn)	0	-21	3.0*	-6
COc1cccc(-c2nnc(-c3ccc(N)cc3)o2)c1	-1	41*	0	-4
CCCNC(=O)Cn1cnc2sc(C(=O)NCCCOC)c(C)c2c1=O	-2	-3	3.2*	-1
C=CCOC(=O)c1[nH]c2c(c1C)C(=O)CC(c1cc(OC)ccc1OC)C2 (stereo not drawn)	0	42*	0	-4
C=CCN=C1NN=C(c2cc(C)n(CC=C)c2C)CS1	-3	89*	0	-2
N#CCOc1ccc(C2NC(=O)c3ccccc3N2)cc1 (stereo not drawn)	1	-11	0	-1
FC(F)(F)c1nn2cc(-c3ccccc3)nc2s1	0	-42	0	-6
COc1ccccc1NC(=O)Cn1cnc2sc(C(=O)NC3CCCC(C)C3C)c(C)c2c1=O (stereo not drawn)	-1	-10	2.0*	12
CCCc1nnc(NC(=O)Nc2ccc(Br)cc2)s1	1	8	0	5
CCOC(=O)CN(c1cccc(C)c1)C1SC(=O)N(Cc2cccc(C(=O)O)c2)C1=O (stereo not drawn)	0	-5	1	1
COc1cc(CNc2nccn3c(-c4cccc(O)c4)cnc23)cc(OC)c1OC	1	0	2.1*	-1
Cc1c(/C=C/c2nc3ccccc3s2)cc(C#N)n1C	-3	73*	0	19
CCCOc1ccc(/C(O)=C2/C(=O)C(=O)N(CCN(C)C)C2c2ccc(C(C)(C)C)cc2)cc1C (stereo not drawn)	0	4	0	-7
FC(F)(F)c1ccc(Cn2cnc3c(Nc4ccc(N5CCOCC5)cc4)nc(-c4ccc(N5CCOCC5)nc4)nc32)cc1	-2	5	0	18
CCOc1ccc2nc(N=C(NC(C)=O)NC(C)=O)nc(C)c2c1	0	-56	0	-7
CCN1CCN(C(=O)c2cc(C(C)C)n(-c3nc4ccccc4s3)n2)CC1	0	81*	0	-4
Cc1cccc(NC(=O)C(=O)NCC(c2ccc3c(c2)OCO3)N2CCOCC2)c1 (stereo not drawn)	1	-12	0	-2
CCn1c(C)nc2c(C)[n+](CC(=O)c3ccc(Br)cc3)ccc21	-1	38*	0	-6
Cc1cnc(Nc2nc3ccccc3n2C)nc1Nc1ccc2c(c1)OCO2	0	32*	0	4
Cn1cnc([N+](=O)[O-])c1Sc1nc2ccccc2[nH]1	-1	56*	0	1
CCOc1ccccc1C(=O)O/N=C(\N)c1cccc(Br)c1	0	-3	0	-11
Cc1cc(C)c(C(=O)N2CCC3(CC2)CC3C(=O)NCC2(c3ccccc3)CCOCC2)[nH]1 (stereo not drawn)	0	2	0	-2
O=C(Nc1cc(-c2ccccc2Oc2cccc(F)c2)ccn1)C1CCOC1 (stereo not drawn)	2	33*	1	50
O=C(NCC1CCCO1)C1CCN(C2CCN(C(=O)c3cccc(F)c3)CC2)CC1 (stereo not drawn)	1	-11	0	9
CN(C)c1ccc(-c2ccc(OC3CCNCC3)cc2)cn1	-2	57*	0	10
SMILES	GPR151 ag	TEAD-YAP inh	FBW7 activator	MITF inh
O=C(CCl)Nc1ncc(Cc2ccccc2)s1	0	-4	1	-11
CCN(CC)CCNc1cc(C)nc2c1C(=O)C(=O)C=C2N1CCCCC1	0	94*	0	9
Cc1cc(Cl)ccc1OCC(O)CN1CCN(c2ccccn2)CC1 (stereo not drawn)	-1	-3	0	15
Cc1c(C#N)c2nc3c(c(-c4ccccc4)c2n1-c1ccccc1)C(=O)CC(C)(C)C3	0	6	0	9
O=C1CCCN1CCn1cnc2c(NCCOc3ccccc3)nc(Nc3ccc(-n4ccnc4)cc3)nc21	2	3	0	14
O=C(Nc1ccc(Br)cc1)c1ccc(F)c(S(=O)(=O)NC2CCCCCC2)c1	0	40*	0	-3
CC(=O)N(C(C)=O)c1ccc(Oc2ccc(N(C(C)=O)C(C)=O)cc2)cc1	0	-1	0	6
O=C(NNC(=S)NC(=O)C(c1ccccc1)c1ccccc1)c1ccccc1O	0	86*	-2	23
COc1cc(NC(=O)c2cccc(-c3ccc(C(=O)NC4CC4)cc3)n2)cc(OC)c1OC	1	34*	0	6
N#CCSc1ccc2nnc(-c3ccncc3)n2n1	-1	40*	0	3
O=C(c1cccc(I)c1)N1CCCc2ccccc21	-1	-8	2.3*	10

Bioassay records deposited in PubChem by The Scripps Research Institute Molecular Screening Center.
